Assay results taken from PubChem BioAssay (NCI).
About 79,000 compounds went through this panel and 15% of them were active in at least one assay; those are over-represented in the sample as a whole. Active and inactive are the calls of the source. Cut-off read from the data, not from the text of the source: active = growth inhibition above about 70%; inactive = the rest.

What was measured:
[1] = NCI Yeast Anticancer Drug Screen. Data for the rad52 strain (AID 147);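 note: 0% = growth of vehicle-treated control cultures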; conditions: S. cerevisiae rad52 mutant growth inhibition, stronger effect = higher value
Summary of the method: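 DNA repair-defective yeast; compound exposure; growth scored against vehicle controls.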

[2] = NCI Yeast Anticancer Drug Screen. Data for the wt1 strain (AID 149);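 note: 0% = growth of vehicle-treated wt1 cultures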; conditions: S. cerevisiae wt1 strain (SPY 50644) growth inhibition, stronger effect = higher value
Summary of the method: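 Measured: growth of wt1 yeast under compound versus vehicle treatment, reported as inhibition.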

[3] = NCI Yeast Anticancer Drug Screen. Data for the rad50EPP+ strain (AID 151);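 note: 0% = growth of vehicle-treated control cultures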; conditions: S. cerevisiae rad50 mutant strain, stronger effect = higher value
Summary of the method: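 rad50EPP+ yeast treated with test compounds. Readout: growth vs vehicle control.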

[4] = NCI Yeast Anticancer Drug Screen. Data for the mgt1 strain (AID 153); conditions: S. cerevisiae mgt1 mutant growth inhibition, stronger effect = higher value
Summary of the method: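 Growth inhibition relative to vehicle controls was scored for the mgt1 yeast strain after compound exposure.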

[5] = NCI Yeast Anticancer Drug Screen. Data for the rad50 strain (AID 155);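 note: 0% = growth of vehicle-only cultures of the same strain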; conditions: S. cerevisiae rad50 strain growth inhibition, stronger effect = higher value
Summary of the method: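 Growth of the mutant yeast was measured after compound exposure and referenced to vehicle-treated cultures.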

[6] = NCI Yeast Anticancer Drug Screen. Data for the mec2-1 strain (AID 157); conditions: S. cerevisiae mec2-1 strain, stronger effect = higher value
Summary of the method: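 Growth inhibition is read against vehicle-treated controls after compound exposure of the mec2-1 yeast strain, which is defective in DNA damage repair or cell cycle control.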

[7] = NCI Yeast Anticancer Drug Screen. Data for the rad14 strain (AID 159);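 note: 0% = growth of vehicle-treated control cultures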; conditions: S. cerevisiae rad14 strain growth inhibition, stronger effect = higher value
Summary of the method: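 Here, inhibition of yeast growth was measured after compound exposure, using a strain with a genetic defect in DNA damage repair and vehicle-treated cultures as the reference.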

[8] = NCI Yeast Anticancer Drug Screen. Data for the sgs1 mgt1 strain (AID 161);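 note: 0% = growth of cultures given vehicle only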; conditions: S. cerevisiae sgs1 mgt1 strain, stronger effect = higher value
Summary of the method: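 Compounds are added to genetically altered yeast, and growth is compared with cultures given vehicle alone to give percent inhibition.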

[9] = NCI Yeast Anticancer Drug Screen. Data for the CLN2oe strain (AID 163);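 note: 0% = growth of vehicle-only control cultures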; conditions: S. cerevisiae CLN2oe strain, stronger effect = higher value
Summary of the method: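 Compound-treated yeast; growth vs vehicle ctrl = % inhibition. Genetically altered strain (cell-cycle control).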

[10] = NCI Yeast Anticancer Drug Screen. Data for the cln2 rad14 strain (AID 165);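 note: 0% = growth equal to vehicle treated cultures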; conditions: S. cerevisiae cln2 rad14 strain, stronger effect = higher value
Summary of the method: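 Growth inhibition, relative to vehicle-treated controls, is the read-out. The test organism is a yeast strain with defined genetic alterations, cln2 rad14.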

[11] = NCI Yeast Anticancer Drug Screen. Data for the bub3 strain (AID 167); conditions: S. cerevisiae bub3 mutant strain, stronger effect = higher value
Summary of the method: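 Whole-cell yeast assay. The mutant strain was incubated with compounds, and growth inhibition was determined by comparison with vehicle-treated cells.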

[12] = NCI Yeast Anticancer Drug Screen. Data for the wt2 strain (AID 169);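 note: 0% = growth of vehicle-treated yeast cultures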; conditions: S. cerevisiae wt2 strain growth inhibition, stronger effect = higher value
Summary of the method: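 Compound exposure of yeast; growth compared with vehicle controls; inhibition reported.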

[13] = NCI Yeast Anticancer Drug Screen. Data for the mlh1 strain (AID 171);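 note: 0% = growth of vehicle-treated control cultures of the same strain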; conditions: S. cerevisiae mlh1 strain growth inhibition, stronger effect = higher value
Summary of the method: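 Compounds are applied to a genetically altered yeast strain, and its growth is compared with that of vehicle-treated cultures to give percent inhibition.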

[14] = NCI Yeast Anticancer Drug Screen. Data for the mlh1 rad18 strain (AID 175); conditions: S. cerevisiae mlh1 rad18 strain growth inhibition, stronger effect = higher value
Summary of the method: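 Cells of a genetically altered yeast strain, deficient in DNA damage repair, were treated with compound. Their growth was then compared with that of vehicle-treated cultures to give inhibition.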

[15] = NCI Yeast Anticancer Drug Screen. Data for the rad18 strain (AID 177); conditions: S. cerevisiae rad18 mutant growth inhibition, stronger effect = higher value
Summary of the method: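 Compounds are applied to a repair-deficient yeast strain, and growth is compared with that of vehicle-treated cultures to give percent inhibition.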

[16] = at 5.0 µM (retest, dose inferred, filed as 0.5)
[17] = at 50.0 µM (retest, dose inferred, filed as 5.0)

Measured: growth inhibition

COc1cccc2nc3ccccc3nc12
active: [1]; at 33.0 µM 90% | [1]; at 100.0 µM 97% | [2]; at 100.0 µM 91% | [3]; at 33.0 µM 79% | [3]; at 100.0 µM 94% | [4]; at 33.0 µM 75% | [4]; at 100.0 µM 95% | [5]; at 33.0 µM 91% | [5]; at 50.0 µM 83.6% | [5]; at 100.0 µM 97% | [6]; at 100.0 µM 89% | [7]; at 100.0 µM 82% | [9]; at 100.0 µM 91% | [11]; at 100.0 µM 94% | [12]; at 100.0 µM 96% | [13]; at 100.0 µM 97% | [15]; at 33.0 µM 84% | [15]; at 100.0 µM 95%
inactive: [1]; at 1.2 µM 1% | [1]; at 3.7 µM 7% | [1]; at 11.0 µM 34% | [2]; at 1.2 µM -2% | [2]; at 3.7 µM -2% | [2]; at 11.0 µM 3% | [2]; at 33.0 µM 45% | [3]; at 1.2 µM 1% | [3]; at 3.7 µM 8% | [3]; at 11.0 µM 34% | [4]; at 1.2 µM 1% | [4]; at 3.7 µM 1% | [4]; at 11.0 µM 6% | [5]; at 1.2 µM 2% | [5]; at 3.7 µM 15% | [5]; [16] -22% | [5]; at 11.0 µM 45% | [5]; [17] 65% | [6]; at 1.2 µM -2% | [6]; at 3.7 µM 2% | [6]; [16] -5% | [6]; at 11.0 µM 4% | [6]; at 33.0 µM 35% | [6]; [17] 17% | [6]; at 50.0 µM 31.3% | [7]; at 1.2 µM -2% | [7]; at 3.7 µM 0% | [7]; at 11.0 µM 2% | [7]; at 33.0 µM 30% | [8]; [16] -19% | [8]; [17] 5% | [8]; at 50.0 µM 4.55% | [9]; at 1.2 µM 0% | [9]; at 3.7 µM 1% | [9]; at 11.0 µM 1% | [9]; at 33.0 µM 48% | [10]; [16] -14% | [10]; [17] 18% | [10]; at 50.0 µM 9.4% | [11]; at 1.2 µM 1% | [11]; at 3.7 µM -11% | [11]; [16] -25% | [11]; at 11.0 µM 2% | [11]; at 33.0 µM 56% | [11]; [17] 19% | [11]; at 50.0 µM 24.9% | [12]; at 1.2 µM -2% | [12]; at 3.7 µM -1% | [12]; at 11.0 µM 8% | [12]; at 33.0 µM 50% | [13]; at 1.2 µM 0% | [13]; at 3.7 µM 3% | [13]; at 11.0 µM -2% | [13]; at 33.0 µM 51% | [14]; [16] -3% | [14]; [17] 36% | [14]; at 50.0 µM 43.1% | [15]; at 1.2 µM -3% | [15]; at 3.7 µM -2% | [15]; at 11.0 µM 16%

Cc1ccc2[nH]c3c(C)c4cc[n+](C)cc4c(C)c3c2c1
inactive: [1]; at 1.2 µM 25% | [1]; at 3.7 µM 14% | [1]; at 11.0 µM 34% | [2]; at 1.2 µM -6% | [2]; at 3.7 µM -12% | [2]; at 11.0 µM -10% | [2]; at 33.0 µM 6% | [3]; at 1.2 µM 35% | [3]; at 3.7 µM 21% | [3]; at 11.0 µM 31% | [3]; at 33.0 µM 49% | [4]; at 1.2 µM -18% | [4]; at 3.7 µM -15% | [4]; at 11.0 µM -23% | [4]; at 33.0 µM 47% | [5]; at 1.2 µM 12% | [5]; at 3.7 µM 16% | [5]; [16] 22% | [5]; at 11.0 µM 26% | [6]; at 1.2 µM -2% | [6]; at 3.7 µM 19% | [6]; [16] 15% | [6]; at 11.0 µM 8% | [6]; at 33.0 µM 55% | [7]; at 1.2 µM 16% | [7]; at 3.7 µM 6% | [7]; at 11.0 µM -8% | [7]; at 33.0 µM 41% | [8]; [16] 13% | [8]; [17] 8% | [9]; at 1.2 µM 42% | [9]; at 3.7 µM 37% | [9]; at 11.0 µM 36% | [9]; at 33.0 µM 63% | [10]; [16] 30% | [10]; [17] 37% | [10]; at 50.0 µM 62.3% | [11]; at 1.2 µM 10% | [11]; at 3.7 µM 24% | [11]; [16] 12% | [11]; at 11.0 µM 23% | [11]; at 33.0 µM 51% | [11]; at 50.0 µM 65.6% | [12]; at 1.2 µM 3% | [12]; at 3.7 µM -19% | [12]; at 11.0 µM -15% | [12]; at 33.0 µM 49% | [13]; at 1.2 µM 7% | [13]; at 3.7 µM 25% | [13]; at 11.0 µM 14% | [13]; at 33.0 µM 61% | [14]; [16] 14% | [14]; at 50.0 µM -26.9% | [15]; at 1.2 µM -11% | [15]; at 3.7 µM -1% | [15]; at 11.0 µM 1% | [15]; at 33.0 µM 37%
active: [1]; at 33.0 µM 89% | [1]; at 100.0 µM 97% | [2]; at 100.0 µM 79% | [3]; at 100.0 µM 88% | [4]; at 100.0 µM 94% | [5]; at 33.0 µM 83% | [5]; [17] 91% | [5]; at 50.0 µM 85.6% | [5]; at 100.0 µM 95% | [6]; [17] 71% | [6]; at 50.0 µM 79.8% | [6]; at 100.0 µM 94% | [7]; at 100.0 µM 90% | [8]; at 50.0 µM 85.7% | [9]; at 100.0 µM 95% | [11]; [17] 81% | [11]; at 100.0 µM 95% | [12]; at 100.0 µM 95% | [13]; at 100.0 µM 94% | [14]; [17] 72% | [15]; at 100.0 µM 93%
